Experimental data taken from ChEMBL document CHEMBL3988442, “University of Dundee, Small-Polar-MMV Screening Library” (2021).
Among all 48,000 compounds or so, about 13,000 (27%) showed an effect of 50% or more. The list shows a part of the results.

Each compound was assayed on Wolbachia pipientis (assay: Anti-Wolbachia Cell-Based Screen). Conditions: 5 µM.
Format: functional
Design: scale not given: in the data most compounds retested in dose-response had high values

Compound	Percent Effect [%]
Cc1ccc(C(=O)Cc2c(Cl)nc3n(C)c(=O)n(C)c(=O)n23)cc1	91.64
O=C(NC1CC(=O)N(C2Cc3ccccc3C2)C1)c1cc[n+]([O-])cc1 (centres undefined)	5.46
CC(C)NC(=O)N1CCC2(CC1)[C@@H]1CN(C(=O)N(C)C)C[C@@H]1C(=O)N2C	-31.71
Cc1cnc(C(=O)N2CCc3c(nc(-c4ccncc4)[nH]c3=O)C2)cn1	-3.986
O=C(O)C(F)(F)F.O=C(O)C(F)(F)F.O=C(O)c1cc2c(nc1NCC1CC1)CCN(C1CCOC1)CC2 (centres undefined)	-1.204
Cn1nc(CNC(=O)NCc2ccc(Cl)cc2)c2c1CCOC2	-8.693
Cc1nccn1[C@@H]1CC[C@@H](NC(=O)CCCn2cccn2)[C@H]1O	100.2
COc1cccc(-n2nnc(C(=O)N3CCNC(=O)C3)c2C)c1	2.603
CC(=O)Nc1cccc(Cn2nc(C)nc2C)c1	5.981
Cn1cc(-c2csc(N3CCN(C(=O)OC(C)(C)C)CC3)n2)cn1	8.816
COC1CCCN(C2CCN(c3cccc(-c4csc(C)n4)c3)CC2)C1 (centres undefined)	10.88
CCS(=O)(=O)N1CCC(OC)c2ccccc2N(CC(=O)NC)C(=O)C1 (centres undefined)	115.1
CC(=O)N1CCC2(CC1)CC(NS(C)(=O)=O)c1ccccc1O2 (centres undefined)	119.8
COCCN(Cc1ccc(F)cc1Cl)C(=O)c1cc(C)no1	3.523
Cc1cc(=O)n(CCNS(=O)(=O)c2cccc(C(F)(F)F)c2)cn1	121.6
OC1CCN([C@@H]2CCN(c3nc(-c4ccccc4)no3)C[C@H]2O)CC1	-5.249
CCc1nc(-c2cncnc2C2CCNC2)no1 (centres undefined)	125.4

Compound	Percent Effect [%]
CCOc1nnc(CN2CCOC(CNc3cccnn3)C2)s1 (centres undefined)	-8.583
OC1CCN(c2nc(-c3ccccc3)no2)CC1	-0.7688
Cc1ccc2nc(C(=O)N3C[C@@H](C(=O)O)[C@H](c4ccccc4)C3)cn2c1	107.2
CCn1c(C2CCCN(Cc3ccc(OC)c(C)c3C)C2)nn(C)c1=O (centres undefined)	24.51
COCc1noc(CN2C(=O)OC[C@@H]2C(C)C)n1	-2.73
O=C(NCc1ccc(CN2CCCC2)cc1)NC1(CO)CCCC1	-3.44
Cc1cc(C)cc(CN2CCN(C(=O)COCC3CCCO3)CC2=O)c1 (centres undefined)	-14.3
CN(Cc1cn2c(n1)CN(Cc1nccs1)CC2)Cc1ccco1.O=C(O)C(F)(F)F.O=C(O)C(F)(F)F	-16.64
Cc1ncsc1C(=O)NC1CCN(Cc2cccnc2)CC1	3.367
O=C(NCCNc1cnccn1)C1CCN(C(=O)N2CCCC2)CC1	14.69
CN1C(=O)CC(C(=O)O)C12CCN(Cc1ccc(F)c(Cl)c1)CC2 (centres undefined)	19.25
CC(C)(CNC(=O)CSc1nnnn1C1CC1)c1ccccc1F	14.51
N#Cc1cc(NS(=O)(=O)c2cc(C(=O)O)cc(Cl)c2Cl)ccc1F	118.7
CO[C@H]1CN(C(=O)c2ccc3oc(C)cc3c2)CC[C@@]12CCCO2	0.1168
O=C(NCC1CC1)[C@@H]1CCO[C@@H]2CCN(CCc3ccccc3)C[C@H]21.O=C(O)C(F)(F)F	103.2
Cc1cccnc1C(NC(=O)CNC(=O)c1ccoc1C)C(C)C (centres undefined)	-9.405
CCc1cc(C(=O)N2CCCC2c2nc(C)c(CC)c(O)n2)on1 (centres undefined)	110.9
